Sm TGR inh: blocks Schistosoma mansoni thioredoxin glutathione reductase | Potency, µM (top dose mostly 114 µM), hits mostly inhibitors | 360,000 compounds, 3% hits | purified TGR, DTNB reduction, TNB absorbance 405 nm; note: nearly all actives have a fitted effect of over 60% in size
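TGR 20 nM + NADPH 100 uM (dispensed conc.), cpd preinc 15 min RT; start with NADPH (500 uM addition) then DTNB (15 mM addition). Kinetic TNB absorbance, 405 nm filter. Four-parameter Hill fit across titration.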
Pf growth 96h: inhibits malaria parasite growth, 96 h; P. falciparum luciferase reporter growth, 96 h; Potency, µM (highest dose often 28.7 µM), most hits filed as inhibitors; 320,000 compounds, 6.9% hits; AID 504834
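Two parasite generations (96 h, 37 C, 5% CO2) of compound exposure in infected erythrocytes (0.05% parasitemia, 2% hematocrit). Luciferase-reporter P. falciparum; decreased luminescence indicates inhibited growth, aimed at apicoplast-acting delayed death.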
CHX counter: counter-screen for Shiga toxin inhibitors: cycloheximide protein synthesis inhibition; cell reporter, cycloheximide protein synthesis inhibition counterscreen; max response, %; 300,000 compounds, 12% hits; in the data active = max response mostly above about 13%, no sharp cut-off; inactive = mostly below about 14%; note: read at 38.3 µM for the half of the compounds with a filed dose
Pf growth 48h: inhibits P. falciparum growth in the first generation, 48 h. P. falciparum luciferase growth in erythrocytes, 48 h. Potency, µM (highest dose often 28.7 µM), usual class: inhibitors. 310,000 compounds, 5.9% hits. AID 504832
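Luciferase-expressing P. falciparum in infected erythrocytes (2% hematocrit, 0.1% parasitemia final) in RPMI 1640/0.5% Albumax were exposed to compound for 48 hours at 37 C, 5% CO2; growth read as luminescence.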
NS1 function inh: inhibitors of influenza NS1 protein function; AID 2326; 270,000 compounds, 0.4% hits; Potency, µM (top dose mostly 46.1 µM); calls by dose curve; note: actives are rising curves; nearly all actives have a fitted effect of over 50% in size
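Compounds were scored for reversing the slow growth caused by influenza A NS1 in S. cerevisiae, measured by optical density at 600 nm. Assay medium contained 2% galactose at pH 6.0; NS1-free yeast of the same strain were the positive control.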
Shiga toxin inh: inhibitors of Shiga toxin in Vero cells. Vero cells, Shiga toxin protein synthesis inhibition reporter. inhibition, % at 38.7 µM. 290,000 compounds, 9.2% hits; in the data active = inhibition mostly above about 28%, no sharp cut-off; inactive = mostly below about 43%
A number is an active result; . = inactive; ? = inconclusive; / = not tested or not shown; [ ] = dose if it differs, or a comment. Compounds with a hit are over-represented: about 21% of the library has one in this group of screens. Unless noted, calls come from the whole dose curve; as a rule, active = well fitted curve in the direction sought with a large enough effect; inconclusive = small, poorly fitted or top-dose-only effect, or another doubt; inactive = no such curve, though single readings can be large; an effect the other way counts as inactive or inconclusive.

SMILES | Sm TGR inh | Pf growth 96h | CHX counter | Pf growth 48h | NS1 function inh | Shiga toxin inh
COc1ccc(CC(=O)Nc2cc(-c3cn4cccnc4n3)ccc2OC)cc1 | . | / | / | / | / | /
Cc1cccc(-c2nc(C(N)=O)c3c(n2)n(-c2ccc4c(c2)OCO4)c(=O)n3C)c1 | . | / | / | / | / | /
CCOC(=O)C1C(=O)C=C(c2cccc(NS(C)(=O)=O)c2)CC1c1ccco1 (stereo unspecified) | 31.6µM | . | . | ? | . | .
CN(Cc1nc2ccccc2[nH]1)Cc1nc(CC2CC2)no1 | . | . | 16.2 | . | . | .
Cc1ccc(C)c(NC(=O)Cn2c(=O)n(Cc3ccco3)c(=O)c3ccc(C(=O)NC4CCCC4)cc32)c1 | . | / | / | / | / | /
COC(=O)C1=NN(c2cccc(C)c2)C2C(=O)N(c3ccccc3OC)C(=O)C12 (stereo unspecified) | . | . | . | . | . | .
COC(=O)CC(N)c1ccc(OC)c2ccccc12 (stereo unspecified) | . | . | . | / | . | .
O=C(/C=C/c1ccccc1O)c1ccc(Cl)cc1 | ? | 14.7µM | 41.2 | . | . | 57.6
N=C1/C(=C/c2cccs2)C(=O)N=C2SN=C(SCc3ccccc3)N12 | . | ? | 26 | . | . | 37
Cc1ccccc1CN1C(=O)C(O)(c2c[nH]c3ccccc23)c2cc(Cl)ccc21 (stereo unspecified) | . | / | / | / | / | /
COc1ccc(CC(NC(C)=O)C(=O)NC2CCN(C(=O)c3ccc([N+](=O)[O-])cc3)CC2)cc1OC (stereo unspecified) | . | . | . | . | . | .
CCOc1cc2sc(N3CCC(C(=O)Nc4ccc(C(C)C)cc4)CC3)nc2cc1Br | . | / | 55.9 | / | / | 120.5
O=C(COc1ccc(Br)cc1)N1CCC(c2ccccc2)C1 (stereo unspecified) | . | . | 23.0 | . | . | .
O=C(c1cc2ccccc2oc1=O)N1CCN(c2ccc(Cl)cc2)CC1 | . | / | / | / | / | /
O=C(CSc1nc2ccccc2nc1N1CCOCC1)N1CCN(c2ccccc2)CC1 | . | ? | . | 9.3µM | . | .
Cc1noc(C)c1C(=O)N(CC(=O)Nc1ccc(Cl)c(C(F)(F)F)c1)Cc1ccco1 | . | ? | / | ? | / | /
CC1CCCCC12NC(=O)N(CC(=O)NCCc1ccc(S(N)(=O)=O)cc1)C2=O (stereo unspecified) | . | ? | / | ? | / | /
CCOC(=O)C1(Cc2cccc(OC)c2)CCN(Cc2cc(OC)ccc2OC)CC1 | . | 10µM | . | ? | . | .
O=C(Nc1ccc(N2CCOCC2)c(Cl)c1)c1cccc(F)c1 | . | / | 43.5 | . | . | 118.6
CC(C)n1cnc2c(Nc3cccc(F)c3)nc(NCCO)nc21 | . | ? | 19 | ? | . | .
CC(=O)C(Cc1ccc(Cl)nc1)Cc1ccc(Cl)nc1 | . | ? | . | . | . | .
COc1ccc(N2CC(NC(=O)/C=C\c3ccc(OC)c(OC)c3)CC2=O)cc1 (stereo unspecified) | . | / | / | / | / | /
COc1ccc(Nc2nc(N)nc(SCc3nnc(C)s3)n2)cc1 | . | ? | 24.8 | . | . | .
CSc1ccc(CN2CCN(C(=O)c3ccncc3)CC2)cc1 | / | ? | . | . | . | .
Oc1[nH]c2ccccc2c1/C=N/c1nccs1 | . | . | 28.3 | . | . | .
SMILES | Sm TGR inh | Pf growth 96h | CHX counter | Pf growth 48h | NS1 function inh | Shiga toxin inh
CC[C@H](C)[C@H](NC(=O)[C@H](Cc1ccc(O)cc1)NC(=O)[C@H](Cc1cnc[nH]1)NC(=O)[C@H](CCCNC(=N)N)NC(=O)[C@H](CC(C)C)NC(=O)[C@H](C)NC(=O)[C@H](CO)NC(=O)[C@H](Cc1ccc(O)cc1)NC(=O)[C@H](Cc1ccc(O)cc1)NC(=O)[C@H](CCCNC(=N)N)NC(=O)[C@H](C)NC(=O)[C@H](CC(C)C)NC(=O)[C@H](CC(=O)O)NC(=O)[C@H](CCC(=O)O)NC(=O)[C@H](C)NC(=O)[C@@H]1CCCN1C(=O)[C@H](C)NC(=O)[C@H](CC(=O)O)NC(=O)[C@H](CCC(=O)O)NC(=O)CNC(=O)[C@@H]1CCCN1C(=O)[C@H](CC(N)=O)NC(=O)[C@H](CC(=O)O)NC(=O)[C@@H]1CCCN1C(=O)[C@H](CCCCN)NC(=O)[C@@H](N)CO)C(=O)N[C@@H](CC(N)=O)C(=O)N[C@@H](CC(C)C)C(=O)N[C@H](C(=O)N[C@H](C(=O)N[C@@H](CCCNC(=N)N)C(=O)N[C@@H](CCC(N)=O)C(=O)N[C@@H](CCCNC(=N)N)C(=O)N[C@@H](Cc1ccc(O)cc1)C(N)=O)[C@@H](C)O)[C@@H](C)CC | / | / | . | / | / | .
Cc1cc(N2CCN(c3ccc(F)cc3)CC2)nc2cc(O)ccc12 | . | 7.4µM | . | / | . | .
COc1ccc(NC2=C(C(C)=O)C(c3ccc(OC)c(OC)c3)C(C(C)=O)C(C)(O)C2)cc1 (stereo unspecified) | . | . | . | ? | . | .
CCOC(=O)c1nc(C)nc(Sc2n[nH]c(-c3ccc(C(C)(C)C)cc3)n2)c1C | . | . | . | ? | . | .
CC1C=CCC2C(=O)N(c3cccc(C(=O)N4CCN(c5ccc(F)cc5)CC4)c3)C(=O)C12 (stereo unspecified) | . | / | . | . | . | .
COc1ccccc1S(=O)(=O)Cc1ccc(C(=O)NCc2ccccc2)o1 | . | ? | . | . | . | .
C/C(=N\Nc1ccc(F)cc1F)c1ccc(F)cc1 | ? | . | . | . | . | .
CC1CCCN(C(=O)c2ccc(Cl)c(S(=O)(=O)N3CCCCCC3)c2)C1 (stereo unspecified) | . | . | / | . | / | /
CCOC(=O)c1ccccc1-c1csc(NS(=O)(=O)c2ccc(Cl)cc2)n1 | . | . | . | . | . | .
COC(=O)N/N=C/c1cc(C)n(-c2cccc3ccccc23)c1C | . | 15µM | . | 7.4µM | . | .
Cc1ccc(-c2nc(CSCC(=O)N3CCN(c4ccccn4)CC3)c(C)o2)cc1 | ? | 10µM | . | / | . | .
COc1cccc(-c2nnc(SC(C(=O)c3c[nH]c4ccccc34)c3ccccc3)n2C)c1 (stereo unspecified) | . | 13µM | . | 13µM | . | .
Cc1ccc(CN2CCN(CC(=O)NC(C)c3ccc4c(c3)OCCO4)C2=O)cc1 (stereo unspecified) | . | . | . | / | . | .
CCCS(=O)(=O)c1c(S(=O)(=O)CCC)c2ccc(C(N)=O)cn2c1C(=O)c1ccc(F)cc1 | . | . | . | . | . | .
CCOC(=O)CCCNC(=O)CCNC(=O)c1ccc(OC(C)C)cc1 | . | / | 17 | . | . | 54
CN1CCN(C(=O)CCCOc2ccc(Cl)cc2Cl)CC1 | . | ? | . | . | . | .
COc1cccc(/C=C(/C#N)c2nc3ccccc3[nH]2)c1OC(C)C(=O)O (stereo unspecified) | . | . | 26 | .[0.00184 µM] | . | 58
COc1ccc(N(CC(=O)Nc2ccccc2C(N)=O)S(=O)(=O)c2ccc(C)c([N+](=O)[O-])c2)cc1 | / | . | 23 | ? | . | .
Cc1ccccc1-c1nc(CS(=O)CC(=O)NCc2ccccn2)c(C)o1 (stereo unspecified) | ? | . | . | . | . | .
CC1(C)Cc2c(c(N3CCOCC3)nc3sc4c(NCc5ccco5)nnnc4c23)CS1 | 39.8µM | . | . | ? | .[9.22 µM] | .
CN1CCN(c2ccc(NC(=O)Cc3ccccc3)cc2)CC1 | . | / | 55 | . | . | 75
N/C(=N\OC(=O)Nc1ccccc1)c1ncc(C(F)(F)F)cc1Cl | . | . | 19.6 | / | . | 52.9
O=C(CCS(=O)(=O)c1ccccc1)N(CCCN1CCOCC1)c1nc2ccc(F)cc2s1 | 13µM | . | / | . | / | /
C/C(CCN1CCc2nc(-c3ccccc3)c(-c3ccccc3)cc2C1)=N\OC[C@@H](C)[C@H](OCc1ccccc1)C(C)C | . | 9.28µM | . | ? | . | .
COc1cc(/C=C2/C(=N)N3N=C(CC(=O)N4CCOCC4)SC3=NC2=O)ccc1OCc1ccccc1 | . | . | 21 | . | . | 35
SMILES | Sm TGR inh | Pf growth 96h | CHX counter | Pf growth 48h | NS1 function inh | Shiga toxin inh
CC1CN(C2CCN(S(=O)(=O)c3ccc(F)cc3)CC2)CC(C)O1 (stereo unspecified) | 39.8µM | / | . | . | . | .
CCCn1c(SCC(=O)NCc2ccco2)nnc1-c1ccncc1 | / | . | . | . | . | .
NC(=O)C1CCCN(C(=O)c2ccc(Cl)c(S(=O)(=O)N3CCc4ccccc43)c2)C1 (stereo unspecified) | . | ? | / | ? | / | /
O=C(c1ccco1)N1CCN(C(=O)N2c3ccccc3Sc3ccccc32)CC1 | . | ? | . | 11.7µM | . | .
O=C(c1ccccc1)c1cc2cc(Cl)ccc2[nH]1 | . | . | 32 | . | . | 40
Cc1ccc(C)c(S(=O)(=O)C(C#N)c2nc3ccccc3nc2N2CC(C)OC(C)C2)c1 (stereo unspecified) | . | . | . | 13µM | . | .
O=C(COc1ccc(Cl)cc1Cl)NNC(=S)NCc1ccco1 | . | . | 16.6 | . | . | .
COc1ccc(NC(=O)Cn2c(=O)n(CC3CCCO3)c(=O)c3cc(OC)c(OC)cc32)c(OC)c1 (stereo unspecified) | . | . | . | . | . | .
O=C(NCc1ccco1)C1CCN(S(=O)(=O)c2cccc([N+](=O)[O-])c2)CC1 | . | . | . | 9.28µM | . | .

Source: PubChem (National Center for Advancing Translational Sciences (NCATS))
